# HCMV antiviral – inhibitors of human cytomegalovirus. activity change, negative = inhibition, % at 57.5 µM. 410,000 compounds, 4.5% hits. HFF cells, HCMV-luciferase reporter, 72 h; stronger effect = lower value. AID 1259415; in the data active = activity change below about -60%; inconclusive = no clear call, values can overlap the other calls; inactive = above about -39%
#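 Human foreskin fibroblasts infected with luciferase-reporter HCMV at MOI 1 PFU/cell, compounds at two doses. Luciferase measured 72 h post infection; normalized to buffer-only basal and Salinomycin (10uM) controls.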
# AmpC inh detg – inhibitors of E. coli AmpC beta-lactamase with detergent; AmpC hydrolysis of nitrocefin, absorbance 480 nm, 0.01% Triton; Potency, µM (series often up to 114 µM), for inactives: at the top dose activity change, negative = inhibition, usual class: inhibitors; 370,000 compounds, 0.041% hits; AID 485294;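 also: potency is read from the fitted curve at half-maximal effect; 0% = no-compound wells and -100% = no-enzyme wells; nearly all actives have a fitted effect of over 25% in size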
# Target sequence (P00811 whole entry, looked up): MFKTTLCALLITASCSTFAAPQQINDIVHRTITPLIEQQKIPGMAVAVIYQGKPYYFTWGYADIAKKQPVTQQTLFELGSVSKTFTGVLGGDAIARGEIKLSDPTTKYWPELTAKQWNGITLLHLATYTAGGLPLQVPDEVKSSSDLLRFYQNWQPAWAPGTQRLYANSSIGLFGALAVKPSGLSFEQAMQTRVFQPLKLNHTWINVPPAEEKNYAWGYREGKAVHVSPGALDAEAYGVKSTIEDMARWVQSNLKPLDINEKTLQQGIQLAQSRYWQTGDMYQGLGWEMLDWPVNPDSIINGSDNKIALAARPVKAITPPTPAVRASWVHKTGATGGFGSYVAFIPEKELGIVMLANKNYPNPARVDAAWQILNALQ
#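 AmpC (5.3 nM in the dispensed reagent) in 20 mM phosphate pH 7.0 with 0.01% (detergent screen) or 0.0001% Triton X-100 was preincubated with compounds for 15 min at room temperature. Nitrocefin was then added from an 800 uM solution, and hydrolysis was followed at 480 nm.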
# HCV inhibitor – inhibitors of hepatitis C virus infection; Huh7.5.1 HCVcc-Cre infection, luciferase reporter, 44 h; Potency, µM (highest dose often 41.8 µM), for inactives: top-dose activity change, negative = inhibition, usual class: inhibitors; 340,000 compounds, 3.4% hits; AID 651820; also: potency is read from the fitted curve at half-maximal effect
#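 Compounds are dispensed onto cells plated 4 h earlier at 1,000 per well, with HCVcc-Cre virus (about 0.5 moi) added next. Following 44 h of culture, luminescent signal is measured for 15 sec after 15 min with substrate at room temperature.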
# AmpC inh no detg – inhibitors of E. coli AmpC beta-lactamase without detergent; P00811; AmpC nitrocefin hydrolysis, absorbance 480 nm, 0.0001% Triton; Potency, µM (highest dose often 57.1 µM), without a hit: at the top dose activity change, negative = inhibition, most hits filed as inhibitors; 330,000 compounds, 0.52% hits;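 also: potency is read from the fitted curve at half-maximal effect; plate controls were no compound for no effect and no enzyme for full effect; nearly all actives have a fitted effect of over 20% in size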
#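 20 mM phosphate pH 7.0 + 0.01% (detergent screen) or 0.0001% Triton X-100; 5.3 nM AmpC reagent; cpd preinc 15 min RT; nitrocefin (800 uM stock) to start; A480 q20 s × 4 min; Activity was normalised to no-enzyme and no-compound control wells.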
# FMDV antiviral – blocks foot and mouth disease virus. FMDV antiviral cell-based qHTS. Potency, µM (series often up to 57.9 µM), for inactives: top-dose activity change, negative = inhibition, most hits filed as inhibitors. 410,000 compounds, 1.2% hits; calls by dose curve; tested in HEK293T cells; also: read-out not given here; potency is read from the fitted curve at half-maximal effect; nearly all actives have a fitted effect of over 45% in size
# The depositor's hits bear a star; ? = inconclusive; · = no result given; [ ] = remark or other dose. Rows were chosen to be rich in hits. Some 7.3% of all compounds tested hit in one or more screens of this group. Unless noted, calls follow the shape of the dose curve; as a rule, active = well fitted curve in the direction sought with a large enough effect; inconclusive = small, poorly fitted or top-dose-only effect, or another doubt; inactive = no such curve, though single readings can be large; an effect the other way counts as inactive or inconclusive. Unless noted, % is scaled to controls: 0 for no effect and ±100 for the full control effect.
SMILES,HCMV antiviral,AmpC inh detg,HCV inhibitor,AmpC inh no detg,FMDV antiviral
CCN(CC)C1Oc2cc3c(cc2C(c2cc(OC)c(O)c(OC)c2)C1C)OCO3 (centres undefined),62.5,·,-23.4%,·,-16.4%
CC(C)CN1C(=O)c2ccc(C(=O)Nc3ccncc3)cc2C1=O,-31.3,?,5.8%,-20.3%,12.6µM*
COCCn1c(=NC(=O)c2cc(-c3cccs3)nc3ccccc23)sc2cc(S(N)(=O)=O)ccc21,41.7,1.9%,10µM*,-9.9%,-15.7%
O=C(N/N=C/C=C/c1ccccc1[N+](=O)[O-])c1ccncc1,17.9,4.8%,-1.2%,-25.2%,-9.2%
CCC1CN(Cc2cccc3nccnc23)Cc2cc(OC)ccc2O1 (centres undefined),·,·,·,·,1.4%
CN1C2CCC1/C(=C\c1ccc(F)cc1)C(=O)/C2=C/c1ccc(F)cc1,-103.4*,-5.4%,?,-15.4%,-4.6%
COCCN(C(=O)COC(=O)CSc1ccc(Cl)cc1)c1c(N)n(Cc2ccccc2)c(=O)[nH]c1=O,-15.4,?,6.4%[8.37 µM],159.7%,0.0%
CCOc1ccc(NC(=O)c2c(Nc3ccccc3C)sc(C(=O)c3ccc(Cl)cc3)c2N)cc1,22.2,13.1%,·,·,?
CC1=C(C(=O)OCC(C)C)C(c2ccsc2)C2=C(CCCC2=O)N1 (centres undefined),-78.2*,-0.7%,1.8%,-14.0%,-21.6%
O=C(NC1CCN(Cc2ccccc2)CC1)c1ccc(S(=O)(=O)NCc2ccco2)cc1,-29.8,4.6%,3.98µM*,-19.4%,-29.0%
COC(=O)c1c(NC(NC(C)=O)C(Cl)(Cl)Cl)sc2c1CCCC2 (centres undefined),-5.6,6.0%,11.2µM*,24.4%,35.5µM*
CCc1ccc(/C=C/C(=O)c2c(C)cc(C)[nH]c2=O)cc1,-95.0*,?,?,-21.9%,28.2µM*
Cn1nc(-c2ccc(C(=O)Nc3ccc(OC(F)(F)F)cc3)cc2)c2ccccc2c1=O,-32.8,6.3%,·,·,14.1µM*
Cc1ccc(NC(=O)CN2C(=O)NC3(CCCCC3)C2=O)cc1S(=O)(=O)N1CCOCC1,17.7,·,7.0%,6.1%,-22.0%
O=C(CNC(=O)c1cccc(F)c1)N/N=C/c1cccs1,-62.2*,0.3%,9.5%,-15.9%,5.7%
COc1ccccc1C(=O)NCCSc1c(C)[nH]c2ccccc12,-39.2,-6.4%,·,·,?
Oc1ccc(NC(=S)N=Nc2c(O)[nH]c3ccc(Br)cc23)cc1,-91.2*,1.5%,-13.8%,17.8µM*,-18.8%
Nc1c(C(=O)Nc2ccc(Br)cc2)sc2nc(-c3ccco3)ccc12,-60.1*,-3.8%,?,-52.3%,?
Cc1ccc(-c2nsc(NC(=O)c3oc4cc(C)c(Cl)cc4c3C)n2)cc1,?,23.0%,·,·,-16.6%
CC1CCCc2sc3ncn(N)c(=N)c3c21 (centres undefined),-63.2*,-6.5%,?,-36.6%,-3.6%
COC(=O)[C@]1(Cc2ccccc2)N[C@H](CN(C)C(=O)Nc2ccc(C(F)(F)F)cc2)[C@@H]2C(=O)N(Cc3ccccc3)C(=O)[C@@H]21,-11.4,·,12.6µM*,15.1%,0.0%
COc1ccc(C(=O)NCc2ccc3c(c2)CCN3C(=O)c2cccc(C)c2)cc1OC,10.9,-9.1%,·,·,-2.9%
O=S(=O)(Nc1cccc2ncccc12)c1cccc(C(F)(F)F)c1,-27.7,5.1%,-6.1%,-31.1%,19.5%
COc1ccc(C(=O)Nc2oc(-c3ccccc3)c(-c3ccccc3)c2C#N)cc1OC,11.9,-2.4%,11.2µM*,?,·
CCOC(=O)C1CCCN(S(=O)(=O)c2ccccc2)C1 (centres undefined),54.9,1.7%,9.2%,-17.4%,18.3%
SMILES,HCMV antiviral,AmpC inh detg,HCV inhibitor,AmpC inh no detg,FMDV antiviral
CC(C)(C)c1ccc(C(=O)Nc2cccc(C(=O)N3CCOCC3)c2)cc1,?,?,5.62µM*,85.6%,-19.6%
Cc1cnc(-n2ncc(C(=O)N(C)CC3COCCO3)c2C2CC2)nc1-c1cccs1 (centres undefined),·,·,·,·,48.8%
CN1CCN(/N=C/c2ccc(-c3ccccc3)cc2)CC1,-85.5*,-6.2%,-26.7%,27.1%,1.0%
CCCCN(C)CCNC(=O)c1ccc(Cn2c(=S)[nH]c3ccc(Br)cc3c2=O)cc1,15.1,?,11.2µM*,6.4%,43.0%
CN(CC(=O)Nc1cccc(F)c1)C(=O)c1cccc(S(=O)(=O)N2CCN(Cc3ccccc3)CC2)c1,?,·,·,·,-47.0%
CN(CC(=O)Nc1ccccc1Cl)C(=O)c1cccc(S(=O)(=O)N2CCN(Cc3ccccc3)CC2)c1,-79.8*,-1.5%,?,183.7%,?
O=C(CNC1CCCCCC1)Nc1ccc(S(=O)(=O)NC2CC2)cc1,-27.5,-0.1%,-20.4%,0.159µM*,·
c1ccc(Nc2ccccc2Nc2ccccn2)nc1,-14.8,-8.8%,-2.3%,-39.2%,-15.1%
CCOC(=O)COn1c(=O)c(-c2ccc(OC)cc2)[n+]([O-])c2ccccc21,-61.1*,0.3%,17.5%,-10.9%,7.5%
C[C@H]1[C@H](c2ccccc2)Oc2cccc(NCCc3ccccc3)c2S(=O)(=O)N1Cc1cccc(F)c1,-34.2,·,·,·,·
COc1ccc(CCN2CN(S(=O)(=O)c3ccccc3)c3nc4ccccc4nc32)cc1OC,-65.6*,?,?,-23.5%,-10.5%
CN(Cc1nccs1)C(=O)C1CCC(=O)N(CCCc2ccccc2)C1 (centres undefined),2.2,-13.3%,11.8%,0.3%,-2.4%
COc1ccc(C=CC(=O)c2ccc3cc(OC)c(OC)cc3c2)cc1OC,183.1,·,·,·,?
CCCn1cc(SCC(=O)NCc2ccc3c(c2)OCO3)c2ccccc21,-1.1,?,?,?,7.6%
CC(C)CN1C(=O)c2ccc(C(=O)Nc3ccccn3)cc2C1=O,-10.5,2.2%,-0.9%,-11.3%,21.5%
O=C(CC1(O)C(=O)N(C/C=C/c2ccccc2)c2ccccc21)c1ccccn1 (centres undefined),-70.7*,-10.8%,-9.7%,48.6%,-15.6%
Cc1cc2c(cc1S(=O)(=O)CCC(=O)N1CCCCC1C)OCC(=O)N2 (centres undefined),-4.9,10.4%,·,·,-17.1%
Cc1cccc(NC(=S)/N=C(\N)Nc2nc(C)c3ccc(C)cc3n2)c1,-32.6,0.8%,2µM*,-26.2%,-24.2%
Cc1cc(=O)oc2cc(OC(=O)c3cncc(Br)c3)ccc12,-103.2*,-2.1%,25.8%,-14.7%,-0.7%
Cc1ccc(-c2csc3nc(C)n(N)c(=O)c23)cc1,-86.0*,?,6.9%,-7.7%[11.4 µM],5.8%
NC(=O)c1nsc(C(=O)N(Cc2ccco2)C(C(=O)NCc2ccc(F)cc2)c2ccc(O)cc2)c1N (centres undefined),-28.9,2.9%,-24.9%,-45.0%,-1.3%
CCOc1ccc(C2CC(=O)Nc3nc(SCc4ccccc4C)[nH]c(=O)c32)cc1OC (centres undefined),-102.4*,1.3%,·,·,2.3%
Cc1ccc(S(=O)(=O)CC(=O)Nc2nc3c(C)cc(C)cc3s2)cc1,?,0.5%,·,·,-1.8%
CC(C)NC(=O)Cn1cc(C(=O)c2ccccc2)c2ccccc21,96.0,?,-6.5%,-8.6%,2.1%
N#CCc1nc(C(c2ccccc2)c2ccccc2)no1,?,-5.6%,-10.8%,17.8µM*,?
